Assay results as given in the supplement of paper PMC6897291.

Tested on: RIVA
Test: growth inhibition by drug alone (1 - RLU/untreated control) (fraction); higher = stronger inhibition
Settings: 10 nM; time (day): 4; 177Lu-lilotomab satetraxetan 0 ug/ml
How it was run: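 RIVA or U-2932 cells were left untreated or pretreated for 18 h with a radiolabelled anti-CD37 antibody conjugate (~600 MBq/mg) at 0.5 µg/ml for RIVA or 1 µg/ml for U-2932. The cells were then washed and seeded at 3,000 cells/well on plates pre-printed with the Selleck Cambridge Cancer Compound library, dosed at 10/100 nM for RIVA and 10/1,000 nM for U-2932. From day 3, RealTime-Glo luminescence was read daily after 1 h at 37°C. Growth inhibition was taken as one minus RLU over the mean of the untreated no-drug wells, of which there were 48 per plate.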

| Compound | growth inhibition by drug alone |
| --- | --- |
| COc1ccc(S(=O)(=O)Nc2cccnc2Nc2ccc(O)cc2)cc1 | -0.157 |
| C[C@]12CCC(=O)C=C1CC[C@@H]1[C@@H]2[C@@H](O)C[C@@]2(C)[C@H]1CC[C@]2(O)C(=O)CO [Hydrocortisone (Cortisol)] | -0.0297 |
| COc1cc(OC2CCN(C)CC2)ccc1Nc1ncc2c(n1)n(C1CCCC1)c(=O)n2C | -0.291 |
| Nc1nc(F)nc2c1ncn2[C@@H]1O[C@H](CO)[C@@H](O)[C@@H]1O [Fludarabine (Fludara)] | 0.0421 |
| Nc1nc(Nc2ccc(S(N)(=O)=O)cc2)nn1C(=O)c1c(F)cccc1F | -0.0123 |
| Nc1ncn([C@@H]2O[C@H](CO)[C@@H](O)[C@H]2O)c(=O)n1 [Azacitidine (Vidaza)] | -0.286 |
| COc1cc2nccc(Oc3ccc(NC(=O)NC4CC4)c(Cl)c3)c2cc1C(N)=O [E7080 (Lenvatinib)] | -0.277 |
| Nc1ccn([C@@H]2O[C@H](CO)[C@@H](O)[C@@H]2O)c(=O)n1 [Cytarabine] | -0.0678 |
| Nc1cccc2c1C(=O)N(C1CCC(=O)NC1=O)C2=O (configuration not stated) [Pomalidomide] | -0.0278 |
| CN(C)c1nc(N(C)C)nc(N(C)C)n1 [Altretamine (Hexalen)] | -0.257 |
| Cc1[nH]c(/C=C2\C(=O)Nc3ccc(S(=O)(=O)N(C)c4cccc(Cl)c4)cc32)c(C)c1C(=O)N1CCN(C)CC1 | -0.174 |
| O=C(O[C@@H]1Cc2c(O)cc(O)cc2O[C@@H]1c1cc(O)c(O)c(O)c1)c1cc(O)c(O)c(O)c1 [(-)-Epigallocatechin gallate] | -0.156 |
